The supplement of paper PMC8728848
About 410 targets per protein were measured; listed, in parts, are those with the strongest signals and a random draw of the rest.

Experiments:
Assay in all cases: glycan array binding signal (z-score within array); higher = stronger binding
Settings in all cases: glycan notation: IUPAC condensed, linker removed
[1] = target: Fuc(a1-2)Gal(b1-3)GalNAc(a1-3)[Fuc(a1-2)]Gal(b1-4)Glc
How it was run: (§1)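 Columns mapping to the same glycan were averaged after glycan names were converted to IUPAC-condensed notation. The data come from 3228 arrays in the Consortium for Functional Glycomics database, limited to those with an available protein sequence. Binding is reported as a within-array Z-score averaged across arrays of one protein sequence and across linkers.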

[2] = target: Fuc(a1-2)Gal(b1-3)GlcNAc(b1-3)Gal(b1-4)Glc
How it was run: as §1

Fuc(a1-2)Gal(b1-4)Glc6S = target: Fuc(a1-2)Gal(b1-4)Glc6S
How it was run: as §1

[3] = target: Fuc(a1-2)[Gal(a1-3)]Gal(b1-4)[Fuc(a1-3)]GlcNAc
How it was run: as §1

[4] = target: Fuc(a1-2)[GalNAc(a1-3)]Gal
How it was run: as §1

[5] = target: Fuc(a1-2)[GalNAc(a1-3)]Gal(b1-4)GlcNAc(b1-3)Gal(b1-4)GlcNAc(b1-3)Gal(b1-4)GlcNAc
How it was run: as §1

[6] = target: Fuc(a1-3)[Gal(b1-4)]GlcNAc(b1-3)GalNAc
How it was run: as §1

[7] = target: Fuc(a1-3)[Gal3S(b1-4)]GlcNAc
How it was run: as §1

[8] = target: Gal(b1-3)GalNAc(a1-3)[Fuc(a1-2)]Gal(b1-4)Glc
How it was run: as §1

[9] = target: Gal(b1-3)GlcNAc(b1-6)Gal(b1-4)GlcNAc
How it was run: as §1

Gal(b1-4)GlcNAc = target: Gal(b1-4)GlcNAc
How it was run: as §1

[10] = target: Gal(b1-4)GlcNAc(b1-2)Man(a1-3)[Gal(b1-4)GlcNAc(b1-2)Man(a1-6)]Man(b1-4)GlcNAc(b1-4)GlcNAc
How it was run: as §1

[11] = target: Gal(b1-4)GlcNAc(b1-3)Gal(b1-3)GlcNAc
How it was run: as §1

[12] = target: Gal(b1-4)GlcNAc(b1-3)Gal(b1-4)[Fuc(a1-3)]GlcNAc(b1-3)Gal(b1-4)[Fuc(a1-3)]GlcNAc
How it was run: as §1

Gal6S(b1-4)GlcNAc6S = target: Gal6S(b1-4)GlcNAc6S
How it was run: as §1

GalNAc(b1-3)Gal = target: GalNAc(b1-3)Gal
How it was run: as §1

Glc(a1-4)Glc = target: Glc(a1-4)Glc
How it was run: as §1

GlcA(b1-3)GlcNAc = target: GlcA(b1-3)GlcNAc
How it was run: as §1

[13] = target: GlcNAc(b1-2)Man(a1-3)[GlcNAc(b1-2)Man(a1-6)]Man(b1-4)GlcNAc(b1-4)GlcNAc
How it was run: as §1

[14] = target: GlcNAc(b1-2)[GlcNAc(b1-4)]Man(a1-3)[GlcNAc(b1-2)Man(a1-6)]Man(b1-4)GlcNAc(b1-4)GlcNAc
How it was run: as §1

[15] = target: GlcNAc(b1-3)[GlcNAc(b1-4)][GlcNAc(b1-6)]GlcNAc
How it was run: as §1

[16] = target: GlcNAc(b1-3)[GlcNAc(b1-6)]Gal(b1-4)GlcNAc
How it was run: as §1

[17] = target: GlcNAc(b1-4)[GlcNAc(b1-6)]GalNAc
How it was run: as §1

[18] = target: Neu5Ac(a2-3)Gal(b1-3)GalNAc6S
How it was run: as §1

[19] = target: Neu5Ac(a2-3)Gal(b1-3)GlcNAc6S
How it was run: as §1

[20] = target: Neu5Ac(a2-3)Gal(b1-3)[Fuc(a1-4)]GlcNAc(b1-3)Gal(b1-3)[Fuc(a1-4)]GlcNAc
How it was run: as §1

[21] = target: Neu5Ac(a2-3)Gal(b1-3)[Neu5Ac(a2-6)]GalNAc
How it was run: as §1

[22] = target: Neu5Ac(a2-3)Gal(b1-4)GlcNAc(b1-3)Gal(b1-4)[Fuc(a1-3)]GlcNAc
How it was run: as §1

Neu5Ac(a2-6)Gal(b1-4)Glc = target: Neu5Ac(a2-6)Gal(b1-4)Glc
How it was run: as §1

[23] = target: Neu5Ac(a2-6)GlcNAc(b1-4)GlcNAc
How it was run: as §1

B1: SSL (Salmo salar) (protein)
chain: TGAKGAEEGVVPAETRNQCPTGWFQFGSRCFMFVETARSWPLAERHCVSLGANLASVHSSADDQFLQAIAGCKTGAFSTTWIGGFDAVQDRLWFWSDGSEFDYQNWAKGEPNNSGGREPCIVINWGDEYRWNDIKCGNSFPSVCSKRICEIQKN
- glycan array binding signal (z-score) [1]: -0.152
- glycan array binding signal (z-score) [2]: -0.096
- glycan array binding signal (z-score) (Fuc(a1-2)Gal(b1-4)Glc6S): -0.137
- glycan array binding signal (z-score) [3]: -0.154
- glycan array binding signal (z-score) [4]: -0.165
- glycan array binding signal (z-score) [5]: -0.178
- glycan array binding signal (z-score) [6]: -0.124
- glycan array binding signal (z-score) [7]: -0.17
- glycan array binding signal (z-score) [8]: -0.165
- glycan array binding signal (z-score) [9]: -0.163
- glycan array binding signal (z-score) (Gal(b1-4)GlcNAc): -0.154
- glycan array binding signal (z-score) [10]: -0.167
- glycan array binding signal (z-score) [11]: -0.174
- glycan array binding signal (z-score) [12]: -0.175
- glycan array binding signal (z-score) (Gal6S(b1-4)GlcNAc6S): -0.162
- glycan array binding signal (z-score) (GalNAc(b1-3)Gal): -0.143
- glycan array binding signal (z-score) (Glc(a1-4)Glc): 2.63
- glycan array binding signal (z-score) (GlcA(b1-3)GlcNAc): 4.35
- glycan array binding signal (z-score) [13]: 3.12
- glycan array binding signal (z-score) [14]: 6.65
- glycan array binding signal (z-score) [15]: 11.7
- glycan array binding signal (z-score) [16]: 6.68
- glycan array binding signal (z-score) [17]: 8.49
- glycan array binding signal (z-score) [18]: -0.18
- glycan array binding signal (z-score) [19]: -0.167
- glycan array binding signal (z-score) [20]: -0.086
- glycan array binding signal (z-score) [21]: -0.153
- glycan array binding signal (z-score) [22]: -0.179
- glycan array binding signal (z-score) (Neu5Ac(a2-6)Gal(b1-4)Glc): -0.158
- glycan array binding signal (z-score) [23]: 0.202
